Assay results: PubChem BioAssay (NCATS)
Inconclusive results are not listed. Calls come from the whole dose curve; as a rule, active = well fitted curve in either direction with a large enough effect (not every such curve was filed as active); inconclusive = small, poorly fitted or top-dose-only effect, or another doubt; inactive = flat fitted curve, though single readings scatter.

assay: AP1 Signaling Pathway (AID 357); details: ME-180 (cervical carcinoma) AP-1-bla reporter, EGF-induced, beta-lactamase ratio, 5 h; at 7.69 µM (top of the series) unless noted
In short: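 AP-1-bla ME-180 cells with beta-lactamase reporter under AP-1 response element, stimulated with EC50 EGF; compounds titrated, 5 hours at 37 degrees Celsius. CCF4 read at 460/530 nm ratio; positive and negative modulators judged by AC50.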
% is set by controls: 0 for no effect and ±100 for the full control effect.

Activity change, negative = inhibition, inactive:
COCCn1c(=O)c(-c2ccc(OC)cc2)nc2cnc(Nc3ccccc3)nc21 6.46%, CN(C)Cc1ccccc1-c1cncnc1Nc1ccc(F)cc1 18.9%, N#Cc1cccc(NC(=O)N2CC3(CCN(C(=O)c4cnccn4)CC3)C2)c1 -10.3%, COc1ccc(C(=O)N2CCC3(CCCN(c4ccc(-c5ccccc5)cc4)C3)CC2)cc1 -8.58%, N#CCCn1c(=O)cnc2cnc(Nc3ccccc3)nc21 -26.6%, O=C(c1ccncc1)N1CCC[C@@]2(CCN(Cc3cc(C(F)(F)F)cc(C(F)(F)F)c3)C2)C1 8.67%, Cn1cccc1C(=O)N1CCC[C@@]2(CCN(c3cccc(-c4ccccc4)c3)C2)C1 -10.7%, N#Cc1ccc(CN2CCC3(CC2)CCN(C(=O)c2cnccn2)CC3)cc1 4.06%, CCNc1ncc2nc(-c3cccs3)c(=O)n(-c3ccc(OC)cc3)c2n1 -0.164%, c1cncc(-c2nc(NCCN3CCOCC3)c3ccccc3n2)c1 -8.53%, O=C(Nc1cccc(F)c1)N1CCC2(CC1)CCN(C(=O)c1ccncc1)CC2 -9.1%, O=C(Oc1ccccc1)N1CCC[C@@]2(CCN(c3ccccc3)C2)C1 -15.6%, CC(=O)N1CCC2(CC1)CCN(c1ccccc1)CC2 16.1%, O=C(c1ccco1)N1CCC2(CCCN(c3cccc(-c4ccccc4)c3)C2)CC1 12.9%, O=C(Oc1ccccc1)N1CCC2(CC1)CCN(c1ccccn1)CC2 -11.8%
